Source: PubChem BioAssay AID1788 (Vanderbilt High Throughput Screening Facility, 2009)
Unmarked numbers belong to inactive results. No rule for the calls is given here.

Tested on: Rolipram (rat)
Assay: PubChem AID 1788
Conditions: MDS Pharma lead profiling panel, radioligand binding, at 10 µM, stronger effect = higher value

## CCOC(=O)N1CCC(NCCNC(=O)c2ccccc2C)CC1
  inhibition: -2%
